Most compounds without a hit are left out; they make up all but 1.8% or so of the library.
KDM4E inh: qHTS Assay for Inhibitors of Human Jumonji Domain Containing 2E (JMJD2E); Lysine-specific demethylase 4E (Homo sapiens), B2RXH2; JMJD2E catalytic domain, FDH-coupled NADH fluorescence (FDH is formaldehyde dehydrogenase); Potency, µM (top dose mostly 57.1 µM), without a hit: top-dose activity change, negative = inhibition, actives largely listed as inhibitors; hit rate 1.6% among 230,000; AID 2147, 2009; active = well fitted inhibition curve with a large enough effect, not every such curve was filed as active; inconclusive = small, poorly fitted or top-dose-only effect, or another doubt; inactive = no such curve, though single readings can be large or run the other way;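 note: 0% = wells with enzyme and -100% = buffer wells without enzyme; nearly all actives have a fitted effect of over 50% in size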
L3MBTL1 inh: qHTS Assay for the Inhibitors of L3MBTL1. hit rate 0.66% among 230,000. AlphaScreen L3MBTL1–H3K9me1 peptide binding. Lethal(3)malignant brain tumor-like protein 1 (Homo sapiens), Q9Y468. AID 485360, 2010. Potency, µM (highest dose often 57.1 µM), for the others: top-dose activity, negative = inhibition, hits mostly inhibitors; note: % is set by controls: 0 for no effect and ±100 for the full control effect; nearly all actives have a fitted effect of over 60% in size
Target sequence (Q9Y468 whole entry, looked up): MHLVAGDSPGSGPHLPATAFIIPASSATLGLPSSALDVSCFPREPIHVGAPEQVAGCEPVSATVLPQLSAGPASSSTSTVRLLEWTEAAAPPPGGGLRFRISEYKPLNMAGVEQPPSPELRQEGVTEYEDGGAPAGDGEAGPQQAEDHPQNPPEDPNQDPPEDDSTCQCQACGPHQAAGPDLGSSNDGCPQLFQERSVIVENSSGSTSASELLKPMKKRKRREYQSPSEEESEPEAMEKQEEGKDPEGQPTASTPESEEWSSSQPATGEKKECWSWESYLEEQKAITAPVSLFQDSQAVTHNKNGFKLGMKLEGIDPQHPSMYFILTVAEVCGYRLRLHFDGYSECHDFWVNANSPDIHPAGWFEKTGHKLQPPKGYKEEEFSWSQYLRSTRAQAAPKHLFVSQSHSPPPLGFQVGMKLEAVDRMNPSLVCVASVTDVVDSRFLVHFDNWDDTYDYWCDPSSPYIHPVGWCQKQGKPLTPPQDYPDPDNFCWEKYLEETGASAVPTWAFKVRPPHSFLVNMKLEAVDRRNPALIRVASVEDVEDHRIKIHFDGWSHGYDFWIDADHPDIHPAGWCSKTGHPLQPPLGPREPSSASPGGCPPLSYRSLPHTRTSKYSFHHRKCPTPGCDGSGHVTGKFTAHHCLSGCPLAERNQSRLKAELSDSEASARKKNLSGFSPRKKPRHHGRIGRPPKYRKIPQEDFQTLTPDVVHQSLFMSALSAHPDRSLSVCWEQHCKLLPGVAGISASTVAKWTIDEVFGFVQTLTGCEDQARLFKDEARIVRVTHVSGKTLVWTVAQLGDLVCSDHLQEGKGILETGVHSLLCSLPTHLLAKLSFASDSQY
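L3MBTL1 (50 nM) pre-complexed 30 min with biotinylated H3(1-15)K9me1 peptide (75 nM), then compounds added for 30 min at room temperature; AlphaScreen streptavidin donor/nickel chelate acceptor beads (10 ug/mL final) read after 30 min dark incubation.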
HTT aggregate: qHTS Multiplex Assay to Identify Dual Action Probes in a Cell Model of Huntington: Aggregate Formation (GFP) | PC12 HttQ103-GFP aggregates, Acumen cytometry, 40 h | Potency, µM (series often up to 46.1 µM), for inactives: top-dose activity change, negative = inhibition, usual class: inhibitors | hit rate 1.1% among 220,000; note: % is set by controls: 0 for no effect and ±100 for the full control effect; nearly all actives have a fitted effect of over 60% in size
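Inducible Q103 Huntingtin exon 1–GFP PC12 line, 1500 cells/well in phenol red free DMEM with 5% equine and 5% calf serum. Tebufenozide 100 nM induced expression; compounds titrated; aggregates quantified by cytometry.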
HTT cytoprotect: qHTS Multiplex Assay to Identify Dual Action Probes in a Cell Model of Huntington: Cytoprotection (ATP); PC12 HTT-Q103 induced, cytoprotection, ATP luminescence, 40 h; Potency, µM (doses to about 56.4 µM), for the others: cytoprotection (ATP increase), hits mostly activators; hit rate 0.14% among 230,000; note: % of control where 0% means no effect; nearly all actives have a fitted effect of over 45% in size
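ATP quantification (ATPlite) reports survival of PC12 cells in which tebufenozide, 100 nM final, switches on Htt exon 1 with 103 glutamines linked to GFP; compounds are titrated.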
Numbers without * were called inactive; ? = inconclusive; / = not tested or not shown; ! = not active in a repeat; [ ] = dose if it differs, or a comment. Unless noted, calls come from the whole dose curve; as a rule, active = well fitted curve in the direction sought with a large enough effect; inconclusive = small, poorly fitted or top-dose-only effect, or another doubt; inactive = no such curve, though single readings can be large; an effect the other way counts as inactive or inconclusive. Potency is the fitted concentration of half-maximal effect.

SMILES | KDM4E inh | L3MBTL1 inh | HTT aggregate | HTT cytoprotect
COC(=O)C1=C(C(=O)OC)[C@@H]2N(Cc3ccccc3)c3ccccc3[C@@]23C[C@@H](C(=O)OC)N(S(=O)(=O)c2ccc(OC)cc2)C3=N1 | -2%[11.4 µM] | / | / | -24%[10 µM]
O=C(Nc1ccc2c(c1)CCC2)C1CCCN(c2ncccn2)C1 (stereo not drawn) | -27% | 0% | 9% | -22%[10 µM]
COC(=O)NC(CC(C)=O)c1ccc(Cl)cc1 (stereo not drawn) | / | / | / | -3%[10 µM]
CN1/C(=C\C=O)C(C)(C)c2ccccc21 | -27% | -4% | ? | -20%
CCNc1nc(NC(C)C)nc(N(C#N)CCOc2ccccc2)n1 | 7% | / | 22µM* | -8%
COc1cccc(/C=N/NC(=O)CC2C(=O)NN=C2C)c1O (stereo not drawn) | 8.9µM* | / | 9%[1.84 µM] | 3%
O=C(NCc1ccc2c(c1)OCO2)C1CCCN(S(=O)(=O)c2cccnc2)C1 (stereo not drawn) | 7% | -7% | 32µM* | 14%[10 µM]
O=C(O)c1ccc(COc2ccc(Cl)cc2)o1 | 7% | / | -2% | -15%[0.074 µM]
COc1ccc(CC(=O)OCC(=O)NCc2ccc(Cl)cc2)cc1 | 10% | 14% | -5% | -26%
CCCCCCCCCC(=O)OCC(CO)OC(=O)CCCCCCCCC (stereo not drawn) | 4% | / | / | -8%
COc1cc(NCCCCCCCN)c2ncccc2c1 | 8% | -4% | 1.8µM* | -91%[10 µM]
O=C(/C=C/c1ccc(O)c(O)c1)O[C@@H]1C[C@](O)(C(=O)O)C[C@@H](O)[C@H]1O | / | 8% | / | /
COc1ccc(CC(N)C(=O)NC2C(CO)OC(n3cnc4c(N(C)C)ncnc43)C2O)cc1 (stereo not drawn) | 6% | / | 13µM* | -94%
C=CCc1cccc(/C=N/NC(=O)CNc2ccccc2OC)c1O | ? | / | 20µM* | -120%
CC(=O)NCc1nc2ccccc2n1Cc1ccccc1F | 11% | 13% | 19% | -7%
CCCCC1=CC2=CC(=O)C(C)(OC(=O)CC)C(=O)C2=CN1c1ccccc1 (stereo not drawn) | 25µM*! | / | -10%[9.22 µM] | -13%[10 µM]
COc1ccc(N2CCN(CC(=O)Nc3cc(C)on3)CC2)cc1 | 25µM* | 0% | 3% | -10%
CCOc1ccc(-n2c(C)cc(/C=C3/C(=N)N4C(=NC3=O)SN=C4S(C)(=O)=O)c2C)cc1 | ? | / | -19% | -22%
CO/N=C/c1ccc(N2CCN(C(=O)c3ccc(Cl)cc3Cl)CC2)c([N+](=O)[O-])c1 | -3% | -24% | 18µM* | -69%
CN(c1cccc(Cl)c1)S(=O)(=O)c1cccc(C(=O)Nc2nc3ccccc3[nH]2)c1 | ? | -12% | 20µM* | 7%[1.9 µM]
CCCCNc1nc2c(c(=O)n(C)c(=O)n2C)n1CCC | 9% | / | 4%[9.22 µM] | -6%[10 µM]
CC1=CC(C)(C)Nc2ccc(OC(=O)CN3C(=O)c4cccc5cccc(c45)C3=O)cc21 | 13µM* | ? | ? | -114%
COC(=O)C1(C(=O)OC)C[C@@H]2CON=C2[C@H]1c1ccccc1 | -4% | / | / | 20µM*!
CO[C@H]1COC(=O)[C@H]2CCCN2C(=O)[C@@H](C)COC(=O)C/C=C\[C@@H]1C | / | / | / | -7%[10 µM]
CC(C)(C)OC(=O)NCC(=O)Oc1cc2oc(=O)cc(-c3ccccc3)c2cc1Cl | ? | 14% | 4µM* | -20%[10 µM]
SMILES | KDM4E inh | L3MBTL1 inh | HTT aggregate | HTT cytoprotect
CCCCCC(=O)c1ccc(O)cc1O | -2% | 7% | 0.14µM* | -11%
COCC1=C2c3ccccc3[C@H](C[N+](=O)[O-])C(C(=O)OC)(C(=O)OC)CC2C2C(=O)N(c3ccccc3)C(=O)C2C1 (stereo partly drawn) | ? | / | / | -5%
COc1ccc(NS(=O)(=O)c2ccc(-n3nnc4ccccc43)c([N+](=O)[O-])c2)cc1 | -5% | / | -10%[9.22 µM] | 5%
CCC(=NCCc1c(C)[nH]c2ccc(OC(F)(F)F)cc12)C1=C(O)CC(c2ccccc2)CC1=O (stereo not drawn) | 4% | 3% | -17% | -63%
COc1ccc(CNc2nc(-c3cccnc3)nc3ccccc23)c(OC)c1 | / | / | / | -80%
CC(NC(=O)/C(C#N)=C/c1ccc(OCC(=O)O)cc1)c1ccccc1 (stereo not drawn) | / | -10% | / | /
Cc1ccc(OCCSCc2nnc(NC(=O)Nc3cccc(Cl)c3)s2)cc1 | 1% | 5% | 8.9µM* | /
Cc1c(NS(=O)(=O)c2cccc(C(=O)Nc3ccccc3)c2)c(=O)n(-c2ccccc2)n1C | / | -3% | / | /

Compound activity from PubChem.
